Test results: PubChem BioAssay (NCATS)
Inconclusive results are not listed. Entries that show only a call come without a potency. Calls of active or inactive are those of the source. Calls follow the shape of the dose curve; as a rule, active = well fitted inhibition curve with a large enough effect; inconclusive = small, poorly fitted or top-dose-only effect; inactive = flat fitted curve, though single readings scatter.

These molecules were tested against Calcium and integrin-binding protein 1 (Homo sapiens) (UniProt Q99828) (assay: Primary qHTS for Identification of Calcium Integrin Binding Protein 1 (CIB1) Competitor (AID 1508620;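 also: GST tagged CIB1 binding a fluorescein labelled alphaIIb integrin peptide tracer; top concentration of the series differs between compounds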)). Settings: CIB1-GST / FITC-alphaIIb peptide fluorescence polarization; series mostly up to 114 µM.
Calcium and integrin-binding protein 1 (Homo sapiens), sequence (Q99828 whole entry, looked up): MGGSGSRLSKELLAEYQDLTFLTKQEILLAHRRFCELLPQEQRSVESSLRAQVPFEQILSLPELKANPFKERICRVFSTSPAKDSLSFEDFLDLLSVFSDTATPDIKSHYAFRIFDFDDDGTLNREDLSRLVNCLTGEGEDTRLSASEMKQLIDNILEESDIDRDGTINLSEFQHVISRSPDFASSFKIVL
How it was run: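 Fluorescence polarization competition: CIB1-GST (1 uM final) preincubated with compound 15 min at room temperature, then FITC-labeled alphaIIb peptide (100 nM final) added for another 15 min. Polarization read at Ex 480/Em 540.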
`Cc1nnc(-c2cnn(C)c2N)o1` was tested, and the Potency was “inactive”. `Cc1cc(C=CC#N)cc(C)c1Nc1nc(Nc2ccc3c(c2)OCO3)c2[nH]cnc2n1` was tested, and the Potency was “inactive”. In the case of `COc1cccc(CNc2ccc(S(=O)(=O)Nc3nc4ccccc4o3)cc2)c1O`, the Potency is reported as “inactive”. In the case of `Cc1ccc(-c2ccc(=O)n(CCNC(C)c3ccco3)n2)cc1` (stereo not drawn), the Potency is reported as “inactive”. For `Cc1ccc(Cl)cc1NS(=O)(=O)c1cc2c(cc1F)NC(=O)CC2`, the Potency was “inactive”. With `O=C(COC(=O)CNC(=O)c1ccccc1)Nc1ccccc1Cl` the Potency was “inactive”. In the case of `COc1cccc(-c2ccc3ncnc(NCc4cccc(F)c4)c3c2)c1`, the Potency is reported as “inactive”. For `Cc1cc2c(s1)c1cnn(Cc3cc(F)cc(F)c3)c(=O)c1n2C`, the Potency was “inactive”. With `Cc1ccc(OCCn2c(CCNC(=O)C3CCCCC3)nc3ccccc32)cc1` the Potency was “inactive”. For `Cc1ccc(CSc2nnc(-c3cccc4ccccc34)o2)cc1`, the Potency was “inactive”. With `COc1ccc(-c2csc(N3CCC(C(N)=O)CC3)n2)cc1OC` the Potency was “inactive”. In the case of `Cc1cc(C)nc(NC(=S)N2CCN(c3cncc4ccccc34)CC2)c1`, the Potency is reported as “inactive”. In the case of `COc1ccc(C2Nc3ccccc3C(=O)N2Cc2ccc(Cl)cc2)cc1COc1ccc(NC(C)=O)cc1` (stereo not drawn), the Potency is reported as “inactive”. `O=C1Nc2ccccc2/C1=C\c1ccc(O)c(Cl)c1` was tested, and the Potency was “inactive”. `CC(C)CC(O)C(=O)Nc1cc(C(F)(F)F)ccc1Cl` (stereo not drawn) was tested, and the Potency was “inactive”. In the case of `Cc1ccc(OCCn2c(CCNC(=O)C3CC3)nc3ccccc32)cc1`, the Potency is reported as “inactive”. With `CCc1ccc(NC(=O)c2cnn3c(C)cc(-c4ccccc4)nc23)cc1` the Potency was “inactive”. For `Cc1cc(C)nc(NC(=S)N2CCN(c3ccc(Cl)cc3[N+](=O)[O-])CC2)c1`, the Potency was “inactive”.
